Results on eight compounds are retold here after PubChem BioAssay (Tox21).

Test [1] is described as follows: qHTS assay to identify small molecule antagonists of the sonic hedgehog signaling (Shh) pathway (AID 1259369; calls by dose curve; note: nearly all actives have a fitted effect of over 45% in size; note: potency is the fitted concentration of half-maximal effect). In a few lines: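 Luminescence readout: firefly Luc under Gli1 response element in 3T3Gli1-Luc cells (NIH/3T3 clone). Antagonist mode, stimulation by conditioned medium; compound exposure 24hr at 37 C, 5% CO2.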
Test [2] in a line: qHTS assay to identify small molecule agonists of the androgen receptor (AR) signaling pathway in the presence of an antagonist - cell viability counter screen (AID 1259379). Note: nearly all actives have a fitted effect of over 25% in size. Note: potency is the fitted concentration of half-maximal effect. Summed up:
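Viability counter screen: CellTiter-Fluor fluorescence, measured in the same wells as the luciferase read-out. MDA-kb2 cells, 3,000/well, with nilutamide at 3.0uM final and compounds at 15 concentrations, 16 hr at 37C, 0% CO2.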

Test [3] can be described thus: qHTS assay to identify small molecule agonists of the estrogen receptor beta (ER-beta) signaling pathway - cell viability counter screen (AID 1259380). Note: nearly all actives have a fitted effect of over 30% in size. Note: potency is the fitted concentration of half-maximal effect. Summed up: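 Luminescence read-out (CellTiter-Glo, 30 min, room temp) taken in the same wells as the beta-lactamase reporter assay; ER-beta-UAS-bla HEK293T cells exposed to DMSO-dissolved compounds for 16 hr at 37C in 2% charcoal-stripped FBS medium.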
On the technique in general: Quantitative high-throughput screening tests each substance at several concentrations.

Test [4] in a line: qHTS assay to identify small molecule antagonists of the estrogen receptor beta (ER-beta) signaling pathway - cell viability counter screen (AID 1259382). Note: nearly all actives have a fitted effect of over 55% in size. Note: potency is the fitted concentration of half-maximal effect. In a few lines:
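Luminescent ATP read-out (CellTiter-Glo, 30 min, RT) taken in the same wells as the bla reporter assay. HEK293T ER-beta-UAS-bla cells in 2% charcoal-stripped FBS were exposed to compounds with 1nM E2 for 16 hr at 37C.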

Test [5] has as its target Estrogen receptor (Homo sapiens) (UniProt P03372). As to the kind of experiment: qHTS assay to identify small molecule agonists of the estrogen receptor alpha (ER-alpha) signaling pathway in the presence of an antagonist (AID 1259383; calls by dose curve; note: nearly all actives have a fitted effect of over 15% in size; note: potency is the fitted concentration of half-maximal effect; for activation: top concentration of the series differs between compounds). Summed up:
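Luciferase luminescence (ONE-Glo, 30min at room temperature) measured in VM7Luc4E2 cells after 22hr compound exposure at 15 concentrations, with 10.0nM ICI-182,780 final present; cells express endogenous ER-alpha and carry four EREs upstream of luciferase.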

A short description of test [6]: qHTS assay to identify small molecule agonists or antagonists of the thyroid stimulating hormone receptor (TSHR) signaling pathway - wild type cell line counter screen (AID 1259384; calls by dose curve). Summed up: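 Counter screen in untransfected Hek293: compounds (15-point titration, triplicate) plus phosphodiesterase inhibitor Ro20-1724 added after 18 h plating; 30 min RT. Intracellular cAMP via competitive d2/cryptate immunoassay, 1 h incubation.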

In test [7] the target is Thyrotropin receptor (Homo sapiens) (UniProt P16473). Nature of the test: qHTS assay to identify small molecule antagonists of the thyroid stimulating hormone receptor (TSHR) signaling pathway (AID 1259385; calls by dose curve; note: nearly all actives have a fitted effect of over 20% in size). In a few lines: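 Antagonist mode: compound-treated TSHR-expressing HEK293 cells were stimulated with 1.5 ng/mL TSH (final) in presence of Ro20-1724 for 30 min at RT. HTRF cAMP detection after 1 h; each compound tested at 15 concentrations, triplicate.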

Test [8] in a line: qHTS assay to identify small molecule agonists of the estrogen receptor alpha (ER-alpha) signaling pathway in the presence of an antagonist - cell viability counter screen (AID 1259386). Note: nearly all actives have a fitted effect of over 30% in size. Note: potency is the fitted concentration of half-maximal effect. In a few lines: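 Read-out: CellTiter-Fluor fluorescence after 1hr reagent incubation, measured in the same wells as the luciferase readout. VM7Luc4E2 cells were exposed to 15 compound concentrations with 10.0nM ICI-182,780 for 22hr at 37C.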

Test [9] concerns the target Progesterone receptor (Homo sapiens) (UniProt P06401). Nature of the test: qHTS assay to identify small molecule agonists of the progesterone receptor (PR) signaling pathway (AID 1346784; calls by dose curve; note: nearly all actives have a fitted effect of over 30% in size; note: potency is the fitted concentration of half-maximal effect). Summed up:
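PR-UAS-bla HEK 293T cells (beta-lactamase reporter under UAS) in 2% charcoal-stripped FBS, dosed with 23 nL compound after 6 hr, incubated 16hr at 37C. LiveBLAzer B/G FRET substrate added, fluorescence read after 2 hours.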

Test [10] has the same target. Nature of the test: qHTS assay to identify small molecule antagonists of the progesterone receptor (PR) signaling pathway (AID 1346795; active = well fitted inhibition curve with a large enough effect in the signal ratio in the repeat runs, not every such curve was filed as active; the % refers to the signal ratio; note: potency is the fitted concentration of half-maximal effect). In a few lines:
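PR-UAS-bla HEK293T cells with beta-lactamase reporter under UAS control, in 2% charcoal-stripped FBS, treated with compounds plus 1 nM promegestone (R5020, final) for 16 hr at 37C. Read-out: FRET beta-lactamase substrate fluorescence after 2 hr at room temperature.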

Test [11] can be described thus: qHTS assay to identify small molecule antagonists of the progesterone receptor (PR) signaling pathway - cell viability counter screen (AID 1346798). Note: nearly all actives have a fitted effect of over 50% in size. Note: potency is the fitted concentration of half-maximal effect. In a few lines:
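PR-UAS-bla HEK293T cells, 3,000/well in 2% charcoal-stripped FBS medium, dosed with compounds plus R5020 agonist and incubated 16 h at 37C. Viability then measured in the same wells by CellTiter-Glo luminescence after 30 min at RT.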

Test [12] in a line: qHTS assay to identify small molecule agonists of the progesterone receptor (PR) signaling pathway - cell viability counter screen (AID 1346799; calls by dose curve; note: nearly all actives have a fitted effect of over 45% in size). Summed up: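 Counter screen in the PR-UAS-bla HEK293T wells (2% charcoal-stripped FBS, 16 h compound exposure at 37 C) after the bla read. CellTiter-Glo added, 30 min at room temperature, luminescence read as cell viability.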
Test [13] in a line: qHTS assay to identify small molecule antagonists of the TGF-beta/Smad signaling pathway - cell viability counter screen (AID 1346824). Note: nearly all actives have a fitted effect of over 50% in size. Note: potency is the fitted concentration of half-maximal effect. In a few lines:
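Cytotoxicity counter-screen run in the same wells as the beta-lactamase Smad reporter read: CellTiter-Glo luminescence after 30 min at room temperature. HEK 293T SBE-bla cells had 5 hr compound exposure at 37 C with TGF-beta1 (0.25 ng/mL stock).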

Test [14] can be described thus: qHTS assay to identify small molecule agonists of the TGF-beta/Smad signaling pathway - cell viability counter screen (AID 1346829). Note: nearly all actives have a fitted effect of over 45% in size. Note: potency is the fitted concentration of half-maximal effect. In a few lines: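 In parallel with the Smad reporter read, viability of HEK 293T cells stably carrying SBE-bla is quantified by ATP luminescence following 5 hr compound treatment.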
Test [15] is described as follows: qHTS assay to identify small molecule agonists of the TGF-beta/Smad signaling pathway (AID 1346859; active = well fitted activation curve with a large enough effect in the signal ratio in the repeat runs, not every such curve was filed as active; the % refers to the signal ratio; note: series mostly up to about 77 µM). In a few lines:
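SBE-bla HEK293T cells plated overnight, then compound exposure for 5 h at 37 C. Beta-lactamase reporter read with LiveBLAzer B/G FRET substrate after 2 h at room temperature, fluorescence at 405 nm excitation, 460/530 nm emission.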

The target in test [16] is Thyrotropin-releasing hormone receptor (Homo sapiens) (UniProt P34981). As to the kind of experiment: qHTS assay to identify small molecule antagonists of the thyrotropin-releasing hormone receptor (TRHR) signaling pathway (AID 1346877; active = well fitted inhibition curve with a large enough effect in the repeat runs, not every such curve was filed as active; note: series mostly up to about 51 µM). Summed up: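 HEK293/TRHR cells, 18 h, 37 °C; Ca2+ dye 2 h; cpd 5 min RT; TRH 1 nM final; fluorescence read 3 min, 1 s intervals; 15 concs, triplicate.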

For test [17] the target is unchanged. Nature of the test: qHTS assay to identify small molecule agonists of the thyrotropin-releasing hormone receptor (TRHR) signaling pathway (AID 1346891; calls by dose curve; note: series mostly up to about 58 µM). In a few lines:
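HEK293 cells expressing TRHR plated 18 h at 37 C/5% CO2, calcium dye-loaded 2 h at 37 C, then compound added (agonist mode); kinetic calcium fluorescence read 3 min at 1 s intervals; 15 concentrations in triplicate.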

Each structure is given as a SMILES string. Where “and” joins values, the source holds several entries; their conditions need not be identical. Equal values may be shown once. Inconclusive results are not listed. Calls of active or inactive are those of the source. Unless noted, calls come from the whole dose curve; as a rule, active = well fitted curve in the direction sought with a large enough effect in the repeat runs; inconclusive = weak or mixed curves; inactive = no such curve, though single readings can be large; an effect the other way counts as inactive or inconclusive.

Chain of Thyrotropin-releasing hormone receptor (Homo sapiens) (P34981 whole entry, looked up): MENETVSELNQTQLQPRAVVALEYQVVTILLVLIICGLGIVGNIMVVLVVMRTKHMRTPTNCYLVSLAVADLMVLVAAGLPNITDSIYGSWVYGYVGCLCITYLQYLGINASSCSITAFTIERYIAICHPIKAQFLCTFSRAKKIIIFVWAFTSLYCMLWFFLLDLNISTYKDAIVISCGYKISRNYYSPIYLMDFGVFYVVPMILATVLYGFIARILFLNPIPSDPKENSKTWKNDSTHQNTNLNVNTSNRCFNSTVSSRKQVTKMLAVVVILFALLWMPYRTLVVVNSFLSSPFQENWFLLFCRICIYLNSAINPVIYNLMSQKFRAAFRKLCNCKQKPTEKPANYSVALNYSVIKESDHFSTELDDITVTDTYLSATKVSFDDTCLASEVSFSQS
Chain of Thyrotropin receptor (Homo sapiens) (P16473 whole entry, looked up): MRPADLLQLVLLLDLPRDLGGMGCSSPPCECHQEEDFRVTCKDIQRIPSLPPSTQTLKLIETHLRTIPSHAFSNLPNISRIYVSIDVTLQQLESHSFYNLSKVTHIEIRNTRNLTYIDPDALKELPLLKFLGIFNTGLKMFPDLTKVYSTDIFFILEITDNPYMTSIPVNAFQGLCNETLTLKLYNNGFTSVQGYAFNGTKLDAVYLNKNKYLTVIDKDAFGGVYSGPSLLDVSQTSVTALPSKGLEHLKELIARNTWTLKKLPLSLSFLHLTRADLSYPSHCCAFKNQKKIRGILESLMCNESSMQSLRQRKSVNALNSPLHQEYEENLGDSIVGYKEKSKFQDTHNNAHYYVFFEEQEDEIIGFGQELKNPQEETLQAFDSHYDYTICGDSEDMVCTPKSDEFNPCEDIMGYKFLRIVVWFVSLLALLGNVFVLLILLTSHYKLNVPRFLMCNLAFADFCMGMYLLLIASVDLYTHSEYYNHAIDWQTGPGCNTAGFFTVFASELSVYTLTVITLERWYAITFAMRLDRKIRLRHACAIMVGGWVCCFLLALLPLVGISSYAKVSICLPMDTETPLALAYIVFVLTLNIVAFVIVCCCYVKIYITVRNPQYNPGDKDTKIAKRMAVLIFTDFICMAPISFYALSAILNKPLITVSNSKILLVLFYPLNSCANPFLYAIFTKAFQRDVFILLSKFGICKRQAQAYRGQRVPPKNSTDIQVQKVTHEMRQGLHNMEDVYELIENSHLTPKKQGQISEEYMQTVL
Chain of Estrogen receptor (Homo sapiens) (P03372 whole entry, looked up): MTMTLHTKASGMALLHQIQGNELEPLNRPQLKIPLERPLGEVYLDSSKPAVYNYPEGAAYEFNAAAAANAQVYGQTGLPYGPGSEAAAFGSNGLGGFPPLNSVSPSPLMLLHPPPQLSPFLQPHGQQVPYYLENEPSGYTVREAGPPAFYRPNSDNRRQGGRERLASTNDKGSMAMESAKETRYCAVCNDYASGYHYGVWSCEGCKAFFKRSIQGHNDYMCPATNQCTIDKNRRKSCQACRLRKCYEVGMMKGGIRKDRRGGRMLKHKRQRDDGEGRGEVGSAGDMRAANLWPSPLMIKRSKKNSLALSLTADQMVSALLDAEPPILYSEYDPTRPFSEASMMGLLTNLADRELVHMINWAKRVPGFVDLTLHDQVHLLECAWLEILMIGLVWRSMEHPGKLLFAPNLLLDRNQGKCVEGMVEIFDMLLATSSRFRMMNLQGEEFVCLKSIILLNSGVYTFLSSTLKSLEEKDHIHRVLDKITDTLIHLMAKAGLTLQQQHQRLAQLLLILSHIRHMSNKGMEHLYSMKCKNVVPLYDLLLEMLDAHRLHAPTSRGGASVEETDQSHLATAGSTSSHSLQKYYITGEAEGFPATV
Chain of Progesterone receptor (Homo sapiens) (P06401 whole entry, looked up): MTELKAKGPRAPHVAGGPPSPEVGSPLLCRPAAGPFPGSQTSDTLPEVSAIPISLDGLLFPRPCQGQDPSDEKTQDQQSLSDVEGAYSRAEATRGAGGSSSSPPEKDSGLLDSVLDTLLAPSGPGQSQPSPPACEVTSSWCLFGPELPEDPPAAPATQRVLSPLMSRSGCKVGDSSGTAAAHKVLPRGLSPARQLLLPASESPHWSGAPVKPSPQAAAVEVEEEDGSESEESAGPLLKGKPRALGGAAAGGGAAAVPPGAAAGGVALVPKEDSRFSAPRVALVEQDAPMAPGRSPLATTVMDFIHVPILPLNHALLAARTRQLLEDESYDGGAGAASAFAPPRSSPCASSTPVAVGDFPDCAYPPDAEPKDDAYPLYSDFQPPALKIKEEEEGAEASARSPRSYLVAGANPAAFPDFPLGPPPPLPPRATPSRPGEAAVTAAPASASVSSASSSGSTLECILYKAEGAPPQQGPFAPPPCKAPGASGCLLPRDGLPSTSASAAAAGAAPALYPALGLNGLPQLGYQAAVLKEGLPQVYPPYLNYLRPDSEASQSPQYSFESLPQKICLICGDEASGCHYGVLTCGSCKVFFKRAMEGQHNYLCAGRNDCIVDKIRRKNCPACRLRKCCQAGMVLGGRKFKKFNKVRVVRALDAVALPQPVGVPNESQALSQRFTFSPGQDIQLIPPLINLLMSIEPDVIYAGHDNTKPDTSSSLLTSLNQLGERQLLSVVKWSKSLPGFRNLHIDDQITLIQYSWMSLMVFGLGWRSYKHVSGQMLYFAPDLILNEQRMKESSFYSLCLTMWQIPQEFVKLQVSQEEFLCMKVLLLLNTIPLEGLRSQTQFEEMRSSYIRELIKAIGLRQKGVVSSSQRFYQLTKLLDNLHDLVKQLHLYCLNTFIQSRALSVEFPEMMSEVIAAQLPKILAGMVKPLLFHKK

With `C=CC(C)(CCC=C(C)C)OC(C)=O` (stereo not given), the Potency entry in test [1], in test [2], in [3], in test [4], in test [5] and in [7] was “inactive” each time. Further, the Potency result in test [8], in test [9], in test [10], in test [11], in [12] and in test [13] was “inactive” in each case. Further, the Potency result in test [14], in test [16] and in test [17] was “inactive” each time. Besides, the outcome in [6] and in [15] was inactive.
As for `C#C[C@]1(O)CC[C@H]2[C@@H]3CCc4cc(OC)ccc4[C@H]3CC[C@@]21C`, the Potency entry in test [1], in test [2], in [7], in [8], in test [11] and in [13] was “inactive” in each case. Also, the Potency entry in test [14], in test [16] and in test [17] was “inactive” in each case. Further, the Potency was 21.7 µM (active) in [3]; 137 nM (active) and 211 nM (active) in test [5]; 7.7 µM (active) in test [9]. In addition, the compound was called inactive in [6] and in [15].
On to `c1ccc2sc(SSN3CCOCC3)nc2c1`, for which the Potency in [1] was 9.67 µM (active); in test [3], 30.6 µM (active). The Potency result in [2], in test [5], in test [8], in [9], in test [11] and in test [13] was “inactive” throughout. The Potency entry in [14], in [16] and in [17] was “inactive” throughout. The call in [6] and in [15] was inactive.
In the case of `CC(=O)Oc1ccccc1C(=O)Nc1ncc([N+](=O)[O-])s1`, the Potency in [1] is 9.88 µM (active) and 18.8 µM (active); in [2], 22.1 µM (active) and 13.3 µM (active); in test [4], 22.1 µM (active); in test [8], 24.8 µM (active) and 23.7 µM (active); in test [13], 14.1 µM (active) and 8.49 µM (active); in test [14], 11.2 µM (active). Moreover, the Potency result in test [5], in test [7], in test [9], in [16] and in test [17] was “inactive” in each case. The outcome in test [6] was inactive.
Regarding `CCC(C)(O)CCCC(C)C` (stereo not given), the Potency entry in [1], in test [2], in test [4], in test [5], in test [8] and in test [9] was “inactive” each time. In addition, the Potency entry in test [10], in [11], in [12], in [13] and in test [14] was “inactive” each time. The compound was classed as inactive in [6] and in [15].
Regarding `O=C(c1ccc(OCCN2CCCCC2)cc1)c1c(-c2ccc(O)cc2)sc2cc(O)ccc12`, the Potency in test [1] is 4.86 µM (active) and 2.73 µM (active) and 8.41 µM (active); in test [2] it was 61.2 µM (active) and 61.1 µM (active) and 26.6 µM (active); in test [3], 54.5 µM (active) and 34.4 µM (active) and 23.7 µM (active); in [4], 54.5 µM (active) and 26.6 µM (active); in test [8], 54.5 µM (active) and 30.6 µM (active); in [10], 30.6 µM (active) and 29.8 µM (active). Besides, the Potency in test [11] was 61.2 µM (active) and 61.1 µM (active) and 26.6 µM (active). In addition, the Potency entry in test [13] and in test [14] was “inactive” each time.
Regarding `COc1ccc(OC)c(C(O)CNC(=O)CN)c1` (stereo not given), the Potency result in test [1], in [2], in [4], in test [5], in [7] and in [8] was “inactive” in each case. In addition, the Potency entry in [9], in test [10], in test [11], in test [12], in test [13] and in test [14] was “inactive” each time. Moreover, the compound was classed as inactive in test [6] and in test [15].
Turning to `Brc1cc(Oc2cc(Br)c(Br)c(Br)c2Br)c(Br)c(Br)c1Br`, the Potency result in test [1], in test [2], in [4], in test [7], in test [8] and in [9] was “inactive” in each case. In addition, the Potency result in test [10], in test [13], in test [14], in [16] and in [17] was “inactive” each time. Moreover, the result in [6] and in [15] was inactive.
